Measurements as given in PubChem BioAssay (EPA / NIEHS).
Inconclusive results are not listed. Activity calls are given as the source filed them. The calls were made as follows, unless noted: active = hit-call score of the fitted dose curve at least 0.9, where 1 is the maximum; inconclusive = response in the unintended direction; inactive = score below 0.9.

What was measured:
[1] = molecular target: Thyroid hormone receptor alpha (Rattus norvegicus) + Thyroid hormone receptor beta (Rattus norvegicus) (UniProt P18113+P63059); test: TOX21_TR_LUC_GH3_Antagonist_Followup: Tox21 GH3 Thyroid Hormone Receptor Antagonism Luciferase Follow-Up Assay (AID 2283942)
Procedure, shortened: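 Rat pituitary GH3 cells with a TRα/TRβ-driven luciferase reporter, 5 h attachment, then 15 concentrations (92 uM to 5nM final) plus 1.0 nM T3 agonist, 24 h at 37C/5% CO2. ONE-Glo luminescence; signal change fitted against DMSO baseline.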

[2] = molecular target: THRA (gene 7067) (UniProt P10827); test: TOX21_TRA_COA_Antagonist_Followup_ratio: Tox21 Thyroid Hormone Receptor alpha Antagonism through Coactivator Recruitment Follow-Up Assay, Ratio (AID 2283953)
Procedure, shortened: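 520:495 nm emission ratio (excitation 340 nm) reports fluorescein-SRC-2 peptide recruitment to GST-TRα LBD by TR-FRET with Tb anti-GST antibody. Values were normalized to DMSO (0%) and T3 control wells (100%); loss of signal indicated antagonism.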

[3] = molecular target: THRB (gene 7068) (UniProt P10828); test: TOX21_TRB_BLA_Antagonist_Followup_ratio: Tox21 Thyroid Hormone Receptor beta Antagonism Beta-lactamase (BLA) Follow-Up Assay, Ratio (AID 2283958)
Procedure, shortened: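 HEK293T TRb-bla (GAL4 DBD + hTRβ LBD), 2% cs-FBS phenol red-free DMEM, 5 h attach; cpds 11-pt triplicate, 18 h 37C; CCF4-AM 2 h RT; 460/530 ratio vs DMSO; CellTiter-Glo viability same wells.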

[4] = TOX21_TRB_BLA_Antagonist_Followup_viability: Viability Assessment in the Tox21 Thyroid Hormone Receptor beta Antagonism Beta-lactamase (BLA) Follow-Up Assay (AID 2283961)
Procedure, shortened: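 ATP-based CellTiter-Glo luminescence (30 min, room temperature) run in the same wells as the TRβ-bla readout. Cells: GeneBLAzer HEK293T expressing GAL4-TRβ LBD, exposed 18 h at 37C to compounds at 11 concentrations in triplicate, stripped-serum medium.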

[5] = molecular target: THRB (gene 7068) (UniProt P10828); test: TOX21_TRB_COA_Antagonist_Followup_ratio: Tox21 Thyroid Hormone Receptor beta Antagonism through Coactivator Recruitment Follow-Up Assay, Ratio (AID 2283967)
Procedure, shortened: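 Cell-free TR-FRET coactivator recruitment with GST-tagged TRβ LBD (5.0 nM) and fluorescein-labeled SRC-2 peptide (200 nM) detected by terbium anti-GST antibody (2 nM). The 520:495 nm emission ratio was normalized to DMSO (0%) and T3 (100%).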

[6] = molecular target: Retinoic acid receptor RXR-alpha (Homo sapiens) (UniProt P19793); test: TOX21_TR_RXR_BLA_Antagonist_Followup_ratio: Tox21 Thyroid Hormone Receptor beta Retinoid X Receptor alpha (RXRa) Antagonism Beta-lactamase (BLA) Follow-Up Assay, Ratio (AID 2283972)
Procedure, shortened: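 After 5 h attachment at 37C, HEK293T RXRa-bla cells (2,500/well, 2% charcoal-stripped FBS, no phenol red) received compounds at 11 concentrations in triplicate for 16 h. Beta-lactamase read as 460:530 nm ratio after 2 h RT substrate loading.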

[7] = TOX21_TR_RXR_BLA_Antagonist_Followup_viability: Viability Assessment in the Tox21 Thyroid Hormone Receptor beta Retinoid X Receptor alpha (RXRa) Antagonism Beta-lactamase (BLA) Follow-Up Assay (AID 2283979)
Procedure, shortened: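 RXRa-UAS-bla HEK293T cells seeded 2,500/well in phenol red-free DMEM with 2% charcoal-stripped FBS, attached 5 h, then exposed to compounds at 11 concentrations in triplicate for 16 h at 37C/5% CO2. Viability read by CellTiter-Glo ATP luminescence; bidirectional fit versus DMSO.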

[8] = CCTE_Harrill_HTTr_Viability_DMEM_6hr: (Pilot) CCTE's 6-hour Cell Viability Assessment for the High-Throughput Transcriptomics (HTTr) Platform, in MCF-7 cells cultured in DMEM + 10% fetal bovine serum, Harrill Lab (AID 2283973; active = hit-call score of the fitted dose curve at least 0.9, where 1 is the maximum; inactive = score below 0.9)
Procedure, shortened: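 MCF-7 cells in DMEM + 10% FBS, eight-point dilution series, 6 h exposure. Membrane integrity by propidium iodide exclusion with high-content imaging; bidirectional fit versus DMSO.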

[9] = CCTE_Harrill_HTTr_Viability_DMEM_12hr: (Pilot) CCTE's 12-hour Cell Viability Assessment for the High-Throughput Transcriptomics (HTTr) Platform, in MCF-7 cells cultured in DMEM + 10% fetal bovine serum, Harrill Lab (AID 2283974; active = hit-call score of the fitted dose curve at least 0.9, where 1 is the maximum; inactive = score below 0.9)
Procedure, shortened: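 MCF-7 cells in DMEM + 10% FBS exposed 12 h to an eight-point dilution series; membrane integrity scored by propidium iodide exclusion with high-content imaging, bidirectional fitting versus DMSO.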

[10] = CCTE_Harrill_HTTr_Viability_DMEM_24hr: (Pilot) CCTE's 24-hour Cell Viability Assessment for the High-Throughput Transcriptomics (HTTr) Platform, in MCF-7 cells cultured in DMEM + 10% fetal bovine serum, Harrill Lab (AID 2283975; active = hit-call score of the fitted dose curve at least 0.9, where 1 is the maximum; inactive = score below 0.9)
Procedure, shortened: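 MCF-7 cells in DMEM with 10% FBS exposed for 24 hours to an eight-point dilution series. Membrane integrity by propidium iodide exclusion with high content imaging; bidirectional fit against DMSO.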

[11] = CCTE_Harrill_HTTr_Viability_PRF_DMEM_6hr: (Pilot) CCTE's 6-hour Cell Viability Assessment for the High-Throughput Transcriptomics (HTTr) Platform, in MCF-7 cells cultured phenol red-free DMEM + 10% charcoal-stripped fetal bovine serum, Harrill Lab (AID 2283976; active = hit-call score of the fitted dose curve at least 0.9, where 1 is the maximum; inactive = score below 0.9)
Procedure, shortened: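 MCF-7 cells in phenol red-free DMEM with 10% charcoal-stripped FBS exposed 6 hours to an eight-point dilution series. Propidium iodide exclusion imaged; curves fitted bidirectionally against DMSO.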

[12] = CCTE_Harrill_HTTr_Viability_PRF_DMEM_12hr: (Pilot) CCTE's 12-hour Cell Viability Assessment for the High-Throughput Transcriptomics (HTTr) Platform, in MCF-7 cells cultured in phenol red-free DMEM + 10% charcoal-stripped fetal bovine serum, Harrill Lab (AID 2283977; active = hit-call score of the fitted dose curve at least 0.9, where 1 is the maximum; inactive = score below 0.9)
Procedure, shortened: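 MCF-7 cells in phenol red-free DMEM with 10% charcoal-stripped FBS exposed 12 hours to an eight-point dilution series. Viability assessed by high-content imaging of propidium iodide exclusion; bidirectional fit versus DMSO.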

[13] = CCTE_Harrill_HTTr_Viability_PRF_DMEM_24hr: (Pilot) CCTE's 24-hour Cell Viability Assessment for the High-Throughput Transcriptomics (HTTr) Platform, in MCF-7 cells cultured in phenol red-free DMEM + 10% charcoal-stripped fetal bovine serum, Harrill Lab (AID 2283980; active = hit-call score of the fitted dose curve at least 0.9, where 1 is the maximum; inactive = score below 0.9)
Procedure, shortened: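 MCF-7 cells in phenol red-free DMEM with 10% charcoal-stripped FBS, eight-point dilution series, 24 h exposure. Membrane integrity by propidium iodide exclusion with high content imaging; bidirectional fit vs DMSO.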

[14] = CCTE_Harrill_HTTr_Apoptosis_DMEM_6hr: (Pilot) CCTE's 6-hour Apoptosis Assessment for the High-Throughput Transcriptomics (HTTr) Platform, in MCF-7 cells cultured in DMEM + 10% fetal bovine serum, Harrill Lab (AID 2283981; active = hit-call score of the fitted dose curve at least 0.9, where 1 is the maximum; inactive = score below 0.9)
Procedure, shortened: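 Caspase-3/7 activation read by high content imaging with CellEvent Caspase 3/7 Green in MCF-7 cells (DMEM + 10% FBS), 6 h after dosing; eight-point dilution series. Bidirectional fitting relative to DMSO baseline.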

[15] = CCTE_Harrill_HTTr_Apoptosis_DMEM_12hr: (Pilot) CCTE's 12-hour Apoptosis Assessment for the High-Throughput Transcriptomics (HTTr) Platform, in MCF-7 cells cultured in DMEM + 10% fetal bovine serum, Harrill Lab (AID 2283982; active = hit-call score of the fitted dose curve at least 0.9, where 1 is the maximum; inactive = score below 0.9)
Procedure, shortened: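 MCF-7 cells in DMEM + 10% FBS, exposed 12 h to an eight-point dilution series; caspase-3/7 activation imaged with CellEvent Green. Bidirectional fit versus DMSO.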

[16] = CCTE_Harrill_HTTr_Apoptosis_DMEM_24hr: (Pilot) CCTE's 24-hour Apoptosis Assessment for the High-Throughput Transcriptomics (HTTr) Platform, in MCF-7 cells cultured in DMEM + 10% fetal bovine serum, Harrill Lab (AID 2283983; active = hit-call score of the fitted dose curve at least 0.9, where 1 is the maximum; inactive = score below 0.9)
Procedure, shortened: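 MCF-7 cells in DMEM + 10% FBS, eight-point dilution series, 24 h exposure. Caspase-3/7 activation imaged by high-content imaging with CellEvent Caspase 3/7 Green. Bidirectional curve fitting against DMSO baseline.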

[17] = CCTE_Harrill_HTTr_Apoptosis_PRF_DMEM_6hr: (Pilot) CCTE's 6-hour Apoptosis Assessment for the High-Throughput Transcriptomics (HTTr) Platform, in MCF-7 cells cultured phenol red-free DMEM + 10% charcoal-stripped fetal bovine serum, Harrill Lab (AID 2283984; active = hit-call score of the fitted dose curve at least 0.9, where 1 is the maximum; inactive = score below 0.9)
Procedure, shortened: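 MCF-7 cells in phenol red-free DMEM + 10% charcoal-stripped FBS, eight-point dilution series, 6 h exposure. Caspase-3/7 activation imaged by high-content imaging with CellEvent Caspase 3/7 Green; bidirectional fit versus DMSO baseline.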

[18] = TOX21_PR_LUC_Followup_Antagonist_viability: Viability Assessment in the Tox21 HEK293 Progesterone Receptor (PR) Antagonism Luciferase Follow-Up Assay (AID 2283940)
Procedure, shortened: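 Multiplexed viability counter-screen: after 5 days in charcoal-stripped-FBS medium, HEK293-PR-A-luc cells are plated, pinned with DMSO-dissolved compounds for 16 h at 37C, and ATP content is quantified luminescently via CellTiter-Glo.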

[19] = TOX21_PR_LUC_Followup_Agonist_viability: Viability Assessment in the Tox21 HEK293 Progesterone Receptor (PR) Agonism Luciferase Follow-Up Assay (AID 2283941);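 also: loss of signal means cytotoxicity so actives lower viability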
Procedure, shortened: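 Cells were kept 5 days in charcoal-stripped serum medium before plating HEK293-PR-A-luc at 3,000 cells/well. After 5 h they received DMSO-dissolved compound and incubated 16 h at 37C. Viability was taken from CellTiter-Glo ATP luminescence.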

[20] = TOX21_TR_RXR_BLA_Agonist_Followup_viability: Viability Assessment in the Tox21 Thyroid Hormone Receptor beta Retinoid X Receptor alpha (RXRa) Agonism Beta-lactamase (BLA) Follow-Up Assay (AID 2283970)
Procedure, shortened: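 Cells: HEK293T RXRa-UAS-bla, 2,500/well; medium phenol red-free DMEM + 2% charcoal-stripped FBS; 16h, 37C/5% CO2; qHTS concentration series. Read: CellTiter-Glo luminescence (ATP); bidirectional fit, DMSO = baseline.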

Measured: AC50

Retinoic acid receptor RXR-alpha (Homo sapiens), sequence (P19793 whole entry, looked up): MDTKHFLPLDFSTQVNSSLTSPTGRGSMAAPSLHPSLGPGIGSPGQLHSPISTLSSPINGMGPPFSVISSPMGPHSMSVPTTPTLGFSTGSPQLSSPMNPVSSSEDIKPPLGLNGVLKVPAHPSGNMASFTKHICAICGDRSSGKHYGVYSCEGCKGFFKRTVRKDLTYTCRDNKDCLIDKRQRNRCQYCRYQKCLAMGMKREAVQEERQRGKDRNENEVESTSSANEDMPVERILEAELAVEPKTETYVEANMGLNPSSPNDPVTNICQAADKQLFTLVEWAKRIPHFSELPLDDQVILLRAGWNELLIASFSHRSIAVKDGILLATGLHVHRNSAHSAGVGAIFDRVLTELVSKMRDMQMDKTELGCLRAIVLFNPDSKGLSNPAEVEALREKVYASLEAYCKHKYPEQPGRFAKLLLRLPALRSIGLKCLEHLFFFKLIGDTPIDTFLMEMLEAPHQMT
THRB (gene 7068), sequence (P10828 whole entry, looked up, the tested form may be a part): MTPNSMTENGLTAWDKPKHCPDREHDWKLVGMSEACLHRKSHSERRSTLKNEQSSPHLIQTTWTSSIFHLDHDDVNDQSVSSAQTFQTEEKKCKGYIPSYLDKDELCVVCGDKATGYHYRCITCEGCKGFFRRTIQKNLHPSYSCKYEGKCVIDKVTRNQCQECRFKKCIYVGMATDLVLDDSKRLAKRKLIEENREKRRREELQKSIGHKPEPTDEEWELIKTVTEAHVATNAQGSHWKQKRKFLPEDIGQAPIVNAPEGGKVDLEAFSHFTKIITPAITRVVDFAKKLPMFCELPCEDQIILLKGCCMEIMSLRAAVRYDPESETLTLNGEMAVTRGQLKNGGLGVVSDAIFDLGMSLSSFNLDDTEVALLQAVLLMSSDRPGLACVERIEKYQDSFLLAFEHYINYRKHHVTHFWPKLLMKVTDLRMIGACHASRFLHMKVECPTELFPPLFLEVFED
THRA (gene 7067), sequence (P10827 whole entry, looked up, the tested form may be a part): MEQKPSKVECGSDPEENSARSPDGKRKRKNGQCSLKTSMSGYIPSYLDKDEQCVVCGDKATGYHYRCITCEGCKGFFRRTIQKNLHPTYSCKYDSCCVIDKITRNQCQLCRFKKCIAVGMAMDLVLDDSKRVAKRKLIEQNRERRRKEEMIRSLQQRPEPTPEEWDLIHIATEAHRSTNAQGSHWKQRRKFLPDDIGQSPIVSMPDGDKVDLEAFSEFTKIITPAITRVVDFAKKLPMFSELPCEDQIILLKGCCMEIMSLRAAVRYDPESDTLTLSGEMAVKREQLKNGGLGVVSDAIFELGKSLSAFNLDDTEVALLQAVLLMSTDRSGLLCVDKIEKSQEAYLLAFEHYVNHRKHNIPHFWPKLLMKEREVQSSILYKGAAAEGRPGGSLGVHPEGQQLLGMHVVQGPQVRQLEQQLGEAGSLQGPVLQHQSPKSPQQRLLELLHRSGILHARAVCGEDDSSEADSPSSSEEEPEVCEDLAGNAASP

Nc1ccn([C@@H]2O[C@H](CO)[C@@H](O)C2O)c(=O)n1 (some centres not stated)
inactive: [1] | [2] | [3] | [4] | [5] | [6] | [7]

CCCCc1oc2ccccc2c1C(=O)c1cc(I)c(OCCN(CC)CC)c(I)c1
inactive: [8] | [11] | [14] | [15] | [17]
active: [9] 46.3 µM | [10] 73.9 µM | [12] 39.5 µM | [13] 70.4 µM | [16] 81.6 µM

O=c1cc(-c2ccccc2)oc2ccc3ccccc3c12
inactive: [1] | [2] | [4] | [5] | [7]

COc1ccccc1NC(=O)c1cc2ccccc2cc1O
active: [1] 27.2 µM | [3] 38.3 µM | [4] 28.3 µM | [6] 22 µM | [7] 24.1 µM

C[C@]12CC[C@@H]3c4ccc(O)cc4CC[C@H]3[C@@H]1C[C@@H](O)[C@@H]2O
inactive: [18] | [19]

Nc1cc(Cl)c(-c2cc(Cl)c(N)cc2Cl)cc1Cl
inactive: [2] | [5]
active: [1] 58.1 µM | [3] 6.14 µM | [4] 60.1 µM | [6] 24.6 µM | [7] 28 µM

Clc1ccc(Nc2nnc(Cc3ccncc3)c3ccccc23)cc1
inactive: [1] | [2] | [3] | [6]

CC(C)c1c(C(=O)Nc2ccccc2)c(-c2ccccc2)c(-c2ccc(F)cc2)n1CC[C@@H](O)C[C@@H](O)CC(=O)O
inactive: [2] | [3] | [4] | [5] | [6] | [7]

C=C(c1ccc(C(=O)O)cc1)c1cc2c(cc1C)C(C)(C)CCC2(C)C
inactive: [20]
